Experimental data: PubChem BioAssay
Inconclusive results are not listed. Active and inactive are the calls of the source.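 How the source made its calls, unless noted: active means thallium flux through the channel raised or lowered by more than 3 SD from vehicle-only wells, actives on both sides; inactive means the rest.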

How the values were obtained:
[1] = Cy5 fluorescence interference with SSB-bound oligo, artefact control for HCV NS3 helicase inhibitor project, biochemical, NIH Clinical Collection, E. coli SSB (AID 743268; call rule not given here)
[2] = growth inhibition of DIPG glioma cells, dose response, cell-based, JHH-DIPG-1, MIPE4.0, CellTiter-Glo, qHTS (AID 1347062; cut-off not given, nearly all actives have AC50 up to about 27 µM); details: JHH-DIPG-1 viability, CellTiter-Glo ATP luminescence
[3] = growth inhibition of DIPG glioma cells, dose response, cell-based, SU-DIPG-IV, MIPE4.0, CellTiter-Glo, qHTS (AID 1347063; cut-off not given, nearly all actives have AC50 up to about 30 µM;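 further: compound exposure lasted 48 hours before the viability readout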); details: SU-DIPG-IV viability, CellTiter-Glo ATP luminescence
[4] = SU-DIPG-VI glioma cell viability, MIPE4.0 library, CellTiter-Glo luminescence, qHTS (AID 1347066; cut-off not given, nearly all actives have AC50 up to about 30 µM;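 further: cells exposed to compound for 48 hours before readout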); details: CellTiter-Glo ATP luminescence
F380Y = test: modulators of BK channel variants, profiling panel, selectivity assay, cell-based, U2OS BacMam, thallium flux, beta subunits (AID 1259406); details: at 30 µM;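 further: initial slope of Thallos dye fluorescence rise after thallium is added; log ratio against the mean of 0.3% DMSO vehicle wells on the same plate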
F380Y/beta1 = test: as above; details: at 30 µM
F380Y/beta2Delta = test: as above; details: at 30 µM
F380Y/beta4 = test: as above; details: at 30 µM
[5] = target: Calcium-activated potassium channel subunit alpha-1 (Homo sapiens) + Leucine-rich repeat-containing protein 26 (Homo sapiens) (UniProt Q12791+Q2I0M4); test: as above; details: F380Y/Slo1WT/gamma1, at 30 µM
Chain of Calcium-activated potassium channel subunit alpha-1 (Homo sapiens) + Leucine-rich repeat-containing protein 26 (Homo sapiens) (Q2I0M4 whole entry, looked up, one chain of several): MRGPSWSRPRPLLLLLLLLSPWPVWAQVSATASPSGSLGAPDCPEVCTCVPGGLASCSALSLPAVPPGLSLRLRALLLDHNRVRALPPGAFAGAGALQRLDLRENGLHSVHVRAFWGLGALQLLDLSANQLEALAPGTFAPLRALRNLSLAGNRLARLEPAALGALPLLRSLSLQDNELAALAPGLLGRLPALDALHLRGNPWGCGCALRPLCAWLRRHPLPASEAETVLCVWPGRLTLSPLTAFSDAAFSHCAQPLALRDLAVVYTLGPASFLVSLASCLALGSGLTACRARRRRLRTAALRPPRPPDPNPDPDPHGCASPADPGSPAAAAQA

R275C = test: as above; details: at 30 µM
R275C/beta1 = test: as above; details: at 30 µM
R275C/beta2Delta = test: as above; details: at 30 µM
R275C/beta4 = test: as above; details: at 30 µM
R275C/Slo1WT/beta2 = test: as above; details: at 30 µM
[6] = target: ATP-dependent translocase ABCB1 (Homo sapiens) (UniProt P08183); test: MDR1 (ABCB1) efflux transporter inhibition, cell-based (AID 377; in the data active means fluorescence slope change above about 50%); details: MDR1-expressing cells, fluorescent substrate accumulation slope; stronger effect = higher value; concentration not given here
Chain of ATP-dependent translocase ABCB1 (Homo sapiens) (P08183 whole entry, looked up): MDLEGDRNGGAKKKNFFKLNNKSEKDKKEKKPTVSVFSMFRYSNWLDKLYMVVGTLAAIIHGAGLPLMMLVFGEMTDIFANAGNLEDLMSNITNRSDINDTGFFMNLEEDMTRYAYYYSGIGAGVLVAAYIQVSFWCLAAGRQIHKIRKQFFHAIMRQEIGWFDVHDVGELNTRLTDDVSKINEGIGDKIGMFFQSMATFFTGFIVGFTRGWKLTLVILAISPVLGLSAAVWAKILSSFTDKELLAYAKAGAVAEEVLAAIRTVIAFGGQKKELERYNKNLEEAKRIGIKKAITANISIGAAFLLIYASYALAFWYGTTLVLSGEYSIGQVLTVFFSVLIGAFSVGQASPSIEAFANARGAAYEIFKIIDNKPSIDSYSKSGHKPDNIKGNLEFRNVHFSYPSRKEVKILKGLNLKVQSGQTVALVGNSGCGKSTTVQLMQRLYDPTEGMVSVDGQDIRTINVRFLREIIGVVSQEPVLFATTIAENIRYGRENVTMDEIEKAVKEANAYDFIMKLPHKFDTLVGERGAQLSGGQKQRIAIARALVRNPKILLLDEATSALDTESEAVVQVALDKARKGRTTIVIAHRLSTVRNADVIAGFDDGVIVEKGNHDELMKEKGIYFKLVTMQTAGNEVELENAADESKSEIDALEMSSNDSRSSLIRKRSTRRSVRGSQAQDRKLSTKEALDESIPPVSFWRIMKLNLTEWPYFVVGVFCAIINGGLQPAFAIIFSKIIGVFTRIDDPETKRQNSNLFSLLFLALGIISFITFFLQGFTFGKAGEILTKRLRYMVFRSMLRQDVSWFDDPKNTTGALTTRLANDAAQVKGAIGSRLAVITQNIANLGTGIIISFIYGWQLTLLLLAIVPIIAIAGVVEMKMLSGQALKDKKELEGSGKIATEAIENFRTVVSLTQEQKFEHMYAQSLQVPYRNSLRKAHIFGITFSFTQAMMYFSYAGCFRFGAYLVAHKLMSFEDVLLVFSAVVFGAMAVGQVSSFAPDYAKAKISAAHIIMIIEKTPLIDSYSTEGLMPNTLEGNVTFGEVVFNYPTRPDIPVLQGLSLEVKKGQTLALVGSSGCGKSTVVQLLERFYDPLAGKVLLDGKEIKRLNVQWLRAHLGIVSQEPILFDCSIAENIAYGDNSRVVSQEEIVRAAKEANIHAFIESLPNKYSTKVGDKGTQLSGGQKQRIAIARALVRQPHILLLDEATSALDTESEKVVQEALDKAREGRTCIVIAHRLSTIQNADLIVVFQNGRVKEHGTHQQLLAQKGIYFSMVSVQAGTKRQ

[7] = reducers of polyQ inclusions in PC12 cells, cell-based, NGF-treated PC12, GFPQ80 (AID 1614); details: PC12 NGF-treated GFP-polyQ80 inclusion reduction;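 further: lower means fewer inclusions and 0 means no inclusions at all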

CN1CCN(C2=Nc3cc(Cl)ccc3Nc3ccccc32)CC1
active: log fold change Tl+ flux (F380Y) 0.296 | log fold change Tl+ flux (F380Y/beta1) 0.177 | log fold change Tl+ flux (F380Y/beta2Delta) 0.389 | log fold change Tl+ flux (F380Y/beta4) 0.214 | log fold change Tl+ flux (R275C/beta1) 0.156 | log fold change Tl+ flux (R275C/beta2Delta) 0.106 | log fold change Tl+ flux (R275C/beta4) 0.137
inactive: fluorescence ratio [1] 1.04 | outcome [2] | outcome [3] | outcome [4] | log fold change Tl+ flux [5] 0.0716 | log fold change Tl+ flux (R275C) 0.0716 | log fold change Tl+ flux (R275C/Slo1WT/beta2) 0.0195

O=C(O)CCc1nc(-c2ccccc2)c(-c2ccccc2)o1
active: log fold change Tl+ flux (F380Y/beta1) 0.171 | log fold change Tl+ flux (R275C/beta1) 0.113
inactive: fluorescence ratio [1] 1.04 | log fold change Tl+ flux (F380Y) 0.0468 | log fold change Tl+ flux (F380Y/beta2Delta) 0.0584 | log fold change Tl+ flux (F380Y/beta4) 0.0201 | log fold change Tl+ flux [5] 0.0291 | log fold change Tl+ flux (R275C) -0.025 | log fold change Tl+ flux (R275C/beta2Delta) 0.0648 | log fold change Tl+ flux (R275C/beta4) 0.0678 | log fold change Tl+ flux (R275C/Slo1WT/beta2) 0.0514

CN1C(=O)CC[C@H]1c1cccnc1
2: inclusion score [7]
inactive: fluorescence ratio [1] 1.01 | log fold change Tl+ flux (F380Y) -0.00809 | log fold change Tl+ flux (F380Y/beta2Delta) 0.00811 | log fold change Tl+ flux [5] 0.0267 | log fold change Tl+ flux (R275C) -0.00497 | log fold change Tl+ flux (R275C/beta1) -0.0358 | log fold change Tl+ flux (R275C/beta2Delta) -0.0502
active: fluorescence slope change [6] 94.5%

Cc1cc(NS(=O)(=O)c2ccc(N)cc2)no1
active: fluorescence slope change [6] 62%
inactive: fluorescence ratio [1] 1.03 | outcome [2] | outcome [3] | log fold change Tl+ flux (F380Y) -0.0179 | log fold change Tl+ flux (F380Y/beta1) -0.0321 | log fold change Tl+ flux (F380Y/beta2Delta) 0.0172 | log fold change Tl+ flux (F380Y/beta4) -0.00222 | log fold change Tl+ flux [5] -0.00437 | log fold change Tl+ flux (R275C) 0.00714 | log fold change Tl+ flux (R275C/beta1) 0.00387 | log fold change Tl+ flux (R275C/beta2Delta) -0.00735 | log fold change Tl+ flux (R275C/beta4) -0.0559 | log fold change Tl+ flux (R275C/Slo1WT/beta2) -0.0702
2: inclusion score [7]

CCN(CC)CCOc1ccc(Cc2ccccc2)cc1
inactive: outcome [4]

Cc1ccc(-n2nc(C(C)(C)C)cc2NC(=O)Nc2ccc(OCCN3CCOCC3)c3ccccc23)cc1
inactive: outcome [2] | outcome [3] | outcome [4]

COc1cc(Cc2cnc(N)nc2N)cc(OC)c1OC
2: inclusion score [7]
inactive: fluorescence ratio [1] 0.97 | log fold change Tl+ flux (F380Y) 0.00407 | log fold change Tl+ flux (F380Y/beta1) 0.057 | log fold change Tl+ flux (F380Y/beta2Delta) -0.0235 | log fold change Tl+ flux (F380Y/beta4) 0.0143 | log fold change Tl+ flux [5] -0.00393 | log fold change Tl+ flux (R275C) 0.00151 | log fold change Tl+ flux (R275C/beta1) -0.051 | log fold change Tl+ flux (R275C/beta2Delta) -0.0321 | log fold change Tl+ flux (R275C/beta4) 0.00256 | log fold change Tl+ flux (R275C/Slo1WT/beta2) 0.00876

N=c1nc(N2CCCCC2)cc(N)n1O
inactive: outcome [2] | outcome [3] | outcome [4] | log fold change Tl+ flux (F380Y) -0.0693 | log fold change Tl+ flux (F380Y/beta1) 0.0169 | log fold change Tl+ flux (F380Y/beta2Delta) -0.0535 | log fold change Tl+ flux (F380Y/beta4) -0.0416 | log fold change Tl+ flux [5] 0.00253 | log fold change Tl+ flux (R275C) -0.0452 | log fold change Tl+ flux (R275C/beta1) -0.0046 | log fold change Tl+ flux (R275C/beta2Delta) -0.0232 | log fold change Tl+ flux (R275C/beta4) 0.0196 | log fold change Tl+ flux (R275C/Slo1WT/beta2) 0.0414
1: inclusion score [7]
active: fluorescence ratio [1] 0.1

Cc1ccc(/C(=C\CN2CCCC2)c2ccccn2)cc1
2: inclusion score [7]

O=C(O)c1cn(C2CC2)c2cc(N3CCNCC3)c(F)cc2c1=O
2: inclusion score [7]

O=C(O)COCCN1CCN(C(c2ccccc2)c2ccc(Cl)cc2)CC1 (centres undefined)
inactive: outcome [3]

CC1(C)[C@H](C(=O)O)N2C(=O)C[C@H]2S1(=O)=O
inactive: outcome [3]
